From PubChem BioAssay (NCATS)
Inconclusive results are not listed. The source made the active and inactive calls. The call rests on the fitted dose curve. Starred links: 1 amine or outer side, 2 acyl side, 3 side chain; linkers in the order of their positions; H or OH if unused. Positions of bridges follow the written chain, without caps; N, C: chain ends. Non-standard residues stand in square brackets, D forms with d. Residues, ends and D or L forms follow the SMILES beside them. Chains are numbered I, II in the order given. *: point of attachment. Actinocin(9to1) = Cc1c2oc3c(C)ccc(C(=O)[*:1])c3nc-2c(C(=O)[*:2])c(N)c1=O; NMeV = CN[CH](C(=O)O)C(C)C; Nva = CCC[C@H](N)C(=O)O; Cbz = O=C(OCc1ccccc1)*; Sar = CNCC(=O)O

Experiments:
[1] = qHTS drug screen for cell cycle checkpoint inhibitors in PARPi-resistant BRCA-mutant ovarian cancer cell lines. (AID 1963452); details: PEO1/OlaR viability, CellTiter-Glo luminescence, 96 h; for Z-AUC: stronger effect = lower value
Procedure, shortened: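 PEO1, PEO4 and PEO1/OlaR ovarian cancer cells, 600 per well, exposed 96 h at 37C to a dilution series. Viability read by CellTiter-Glo luminescence, normalized to DMSO and empty wells; activity summarized as Z-AUC.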

[2] = qHTS for identification of novel therapeutic agents for treatment of microphthalmiaassociated transcription factor (MiT) renal cell carcinoma (RCC) (AID 1963991); details: CellTiter-Glo, 48 h; for Potency: active = Z-AUC below -0.8 in all three lines; for z-score: stronger effect = lower value
Procedure, shortened: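 Three TFE3-fusion RCC cell lines (UOK109, UOK124, UOK145), 500 cells/well, were exposed to the 1912-compound MIPE 4.0 library for 48 hours at 37 C. Viability was read by CellTiter-Glo luminescence, normalised to DMSO (100%) and empty wells (0%), with 11-concentration curve fits.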

[3] = measured here: PEO1 parental Z-AUC
[4] = TFE3-RCC UOK109 viability, measured here: UOK109 Z-AUC
[5] = TFE3-RCC viability, measured here: UOK124 Z-AUC
[6] = TFE3-RCC viability, measured here: UOK145 Z-AUC
Potency means the concentration at half of the fitted maximal effect.

| SMILES | Potency [1] | Z-AUC [1, 3] | Z-AUC ([1]; measured here: PEO4 Z-AUC) | Potency ([2]; TFE3-RCC UOK109 viability) | z-score [2, 4] | z-score [2, 5] | z-score [2, 6] | Z-AUC [1] |
| --- | --- | --- | --- | --- | --- | --- | --- | --- |
| Cn1cc(CNCC2CCN(c3ncc(C(=O)NO)cn3)CC2)c2ccccc21 | 195 nM (active) | -1.95 | -1.89 | 166 nM (active) | -1.71 | -4.28 | -1.68 | – |
| CC(=O)O[C@H]1C[C@@H]2CC[C@H]3[C@H]4C[C@H]([N+]5(C)CCCCC5)[C@@H](OC(C)=O)[C@@]4(C)CC[C@@H]3[C@@]2(C)C[C@H]1[N+]1(C)CCCCC1 | – | 1.06 | 1.25 | – | 0.763 | 0.611 | -1.4 | 0.98 (inactive) |
| O=C1NC(O)CCN1[C@@H]1O[C@H](CO)[C@H](O)[C@H]1O (stereo not given in full) | – | -1.1 | -1.36 | – | 0.896 | 0.732 | 0.58 | -0.827 (inactive) |
| CC(C)C[C@H](NC(=O)CNC(=O)c1cc(Cl)ccc1Cl)B1OC(=O)CC(CC(=O)O)(C(=O)O)O1 (stereo not given in full) | 43.6 nM (active) | -3.29 | -3.23 | 83.3 nM (active) | -1.14 | -3.62 | -2.91 | – |
| CCC[C@@H](C=O)NC(=O)[C@H](CC(C)C)NC(=O)[C@H](CC(C)C)NC(=O)OCc1ccccc1 (Cbz-Leu-Leu-[Nva]-aldehyde) | – | -1.42 | -1.86 | 4180 nM (active) | -1.03 | -2.77 | -1.34 | -1.63 (inactive) |
| CCN(C(=O)c1c(O)c2c(Cl)cccc2n(C)c1=O)c1ccccc1 | – | -0.714 | -1.09 | – | 0.408 | 0.904 | 0.468 | -0.417 (inactive) |
| Nc1cccc2c1C(=O)N(C1CCC(=O)NC1=O)C2=O (stereo not given) | – | -0.0375 | -0.357 | – | 0.502 | 0.0802 | -0.491 | -0.524 (inactive) |
| COC[C@H](NC(=O)c1cnc(C)s1)C(=O)N[C@@H](COC)C(=O)N[C@@H](Cc1ccccc1)C(=O)[C@@]1(C)CO1 | 138 nM (active) | -2.62 | -3.23 | 3720 nM (active) | -1.27 | -0.856 | -2.57 | – |
| CCCCC(=O)O[C@]1(C(=O)CO)[C@@H](C)C[C@H]2[C@@H]3CCC4=CC(=O)C=C[C@]4(C)[C@@]3(F)[C@@H](O)C[C@@]21C | – | 0.863 | 0.108 | – | -0.136 | 0.0594 | 0.664 | -0.479 (inactive) |
| C=CC(=O)Nc1ccc2ncnc(Nc3ccc(OCc4cccc(F)c4)c(Cl)c3)c2c1 | – | -1.48 | -1.57 | 590 nM (active) | -2.47 | -3.02 | -1.72 | -0.749 (inactive) |
| Cc1cnc(Nc2ccc(CN3CCOCC3)cc2)nc1Nc1cccc(S(=O)(=O)NC(C)(C)C)c1 | – | -1.2 | -1.56 | 4180 nM (active) | -1.32 | -0.971 | -1.1 | -2.02 (inactive) |
| Cn1cc(-c2ccc3ncc(Cc4ccc5ncccc5c4)n3n2)cn1 | – | 0.877 | 0.786 | – | -0.236 | 0.125 | -0.113 | 0.547 (inactive) |
| C=C(C)[C@@H]1CC[C@]2(C)CC[C@]3(C)[C@H](CC[C@@H]4[C@@]5(C)CC[C@H](O)C(C)(C)[C@H]5CC[C@]43C)[C@@H]12 | – | 0.74 | 1.16 | – | 1.03 | 0.631 | 0.295 | 1.12 (inactive) |
| Cc1c2oc3c(C)ccc(C(=O)NC4C(=O)NC(C(C)C)C(=O)N5CCCC5C(=O)N(C)CC(=O)N(C)C(C(C)C)C(=O)OC4C)c3nc-2c(C(=O)NC2C(=O)NC(C(C)C)C(=O)N3CCCC3C(=O)N(C)CC(=O)N(C)C(C(C)C)C(=O)OC2C)c(N)c1=O (stereo not given) (I: TVP[Sar][NMeV] / II: TVP[Sar][NMeV]; ester I:1-I:C, II:1-II:C; linker I:N-II:N via Actinocin(9to1); configuration not given here) | – | -0.674 | -0.27 | – | -4.2 | -4.25 | -3.66 | -0.322 (inactive) |
| NC(=O)c1cccc(-c2cccc(OC(=O)NC3CCCCC3)c2)c1 | – | 0.554 | -0.318 | – | 0.801 | 0.852 | 0.744 | -0.0721 (inactive) |
| C#CCC(Cc1cnc2nc(N)nc(N)c2n1)c1ccc(C(=O)N[C@@H](CCC(=O)O)C(=O)O)cc1 (stereo not given in full) | 7.8 nM (active) | -2.32 | -1.96 | 132 nM (active) | -1.2 | -2.51 | -2.95 | – |
| CC(=O)OC[C@@H]1O[C@@H](n2ccc(=O)[nH]c2=O)[C@H](OC(C)=O)[C@H]1OC(C)=O | – | 0.423 | 0.195 | – | 0.396 | 1.22 | 0.244 | 0.415 (inactive) |
| Cn1cc(C[C@@H](N)C(=O)O)c2ccccc21 | – | 1.01 | 0.769 | – | 1.28 | 1.02 | 1.04 | 0.11 (inactive) |
